Molecules are shown by their SMILES. Among all 310,000 compounds or so, about 14,000 (4.5%) showed an effect of 50% or more. Effects have a minus sign here. Shown is part of a subset that was picked to be rich in strong results.
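Also: peak tail current of the secondary pulse compared with the same well before compound.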

In the assay the target is human ether-à-go-go-related gene (hERG) potassium channel (human, UniProt Q12809). As to the kind of experiment: primary screen, population patch clamp on CHO cells stably expressing hERG; higher = less effect of the substance.
Sequence of human ether-à-go-go-related gene (hERG) potassium channel (Q12809 whole entry, looked up): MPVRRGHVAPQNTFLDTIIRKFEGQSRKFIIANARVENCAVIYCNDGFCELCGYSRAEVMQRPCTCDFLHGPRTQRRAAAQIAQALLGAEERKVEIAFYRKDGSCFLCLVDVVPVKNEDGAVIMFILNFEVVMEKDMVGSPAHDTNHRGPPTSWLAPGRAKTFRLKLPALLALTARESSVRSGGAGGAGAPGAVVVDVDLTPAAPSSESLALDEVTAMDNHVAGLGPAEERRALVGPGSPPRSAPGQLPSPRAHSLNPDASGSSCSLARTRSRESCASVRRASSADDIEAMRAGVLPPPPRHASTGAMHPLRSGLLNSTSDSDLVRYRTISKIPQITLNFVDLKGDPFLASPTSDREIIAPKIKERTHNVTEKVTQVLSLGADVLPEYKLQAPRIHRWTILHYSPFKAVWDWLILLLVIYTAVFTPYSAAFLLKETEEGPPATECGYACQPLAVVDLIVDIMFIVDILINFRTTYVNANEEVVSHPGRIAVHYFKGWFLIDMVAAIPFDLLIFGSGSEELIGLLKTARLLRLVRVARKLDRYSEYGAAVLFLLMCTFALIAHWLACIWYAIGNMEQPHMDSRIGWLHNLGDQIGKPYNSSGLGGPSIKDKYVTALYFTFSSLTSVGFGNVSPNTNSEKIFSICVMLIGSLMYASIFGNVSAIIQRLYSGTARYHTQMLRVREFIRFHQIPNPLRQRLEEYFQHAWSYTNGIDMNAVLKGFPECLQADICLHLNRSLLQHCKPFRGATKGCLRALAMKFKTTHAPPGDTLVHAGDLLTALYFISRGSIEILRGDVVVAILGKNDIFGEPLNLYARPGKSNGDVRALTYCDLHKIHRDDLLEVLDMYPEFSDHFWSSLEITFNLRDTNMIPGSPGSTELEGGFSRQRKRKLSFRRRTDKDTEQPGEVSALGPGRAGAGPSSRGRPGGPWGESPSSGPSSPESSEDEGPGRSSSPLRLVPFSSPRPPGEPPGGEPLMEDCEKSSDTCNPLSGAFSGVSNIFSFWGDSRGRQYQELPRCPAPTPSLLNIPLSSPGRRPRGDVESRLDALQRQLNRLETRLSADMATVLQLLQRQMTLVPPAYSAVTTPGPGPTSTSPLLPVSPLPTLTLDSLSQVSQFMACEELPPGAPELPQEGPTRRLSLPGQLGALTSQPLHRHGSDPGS
For `COc1ccc(CN(CC(=O)NCc2ccccc2)C(=O)c2csnn2)cc1`, the “hERG current change (%, negative = inhibition) at 10uM” value is -26.6%.
For `CC(C)CC(NC(N)=O)C(=O)Nc1ccc(Oc2ccccc2)cc1` (centres unmarked), the “hERG current change (%, negative = inhibition) at 10uM” value is recorded as 10.1%.
As for `O=C(NNC(=O)c1ccccc1OCc1ccccc1Cl)c1csc(N2CCOCC2)n1`, the “hERG current change (%, negative = inhibition) at 10uM” value is 31%.
As for `COc1ccc(/C=N/n2c(=O)[nH]c3c([nH]c4ccc(Cl)cc43)c2=O)cc1CN1CCCCC1`, the “hERG current change (%, negative = inhibition) at 10uM” value is listed as -13%.
`CCC(=O)Nc1cc2nn(-c3ccc(OC)cc3)nc2cc1C`: the “hERG current change (%, negative = inhibition) at 10uM” value is 0.0727%.
`Cc1onc(C(=O)NCc2cccs2)c1[N+](=O)[O-]`: the “hERG current change (%, negative = inhibition) at 10uM” value was 9.7%.
The result for `O=C(c1ccc(F)cc1)N1CCN(c2cnn(-c3ccccc3)c(=O)c2Cl)CC1` reads -48.6%; that for `COc1ccc(N2CCN(C(=O)c3cccc(Br)c3)CC2)c([N+](=O)[O-])c1`, -87.1%; that for `CCOC(=O)N1CCN(C(=O)c2cc3cc(C)ccc3[nH]2)CC1`, -7.43%.
`CCOc1cc(CN2CCN(Cc3ccc(C)o3)C(CCO)C2)ccc1OC` (centres unmarked): the “hERG current change (%, negative = inhibition) at 10uM” value is on record as -3.33%.
Turning to `CC(C)C[C@H](NC(=O)c1[nH]cnc1C(=O)N[C@@H](Cc1ccccc1)C(=O)OCc1ccccc1)C(=O)OCc1ccccc1`, the “hERG current change (%, negative = inhibition) at 10uM” value is reported as 21.6%.
As to `COc1ccc(C(CCNCc2ccccc2)c2ccc(F)cc2)cc1` (centres unmarked), the “hERG current change (%, negative = inhibition) at 10uM” value is recorded as -66.7%.
The result for `CC(CCc1ccccc1)NC(=O)C1CCCN(c2nnc(-n3cccc3)s2)C1` (centres unmarked) reads -11.2%; that for `CCOC(=O)C1CCCN(Cc2nc(Cc3cccc(F)c3)no2)C1` (centres unmarked), -6.6%.
Next, `Cc1ccc(-c2nc3ccccc3c(C(=O)NCc3cccs3)c2C)cc1`: -5.33%; `Cc1ccc(CNCc2ccc3c(c2)OCO3)cc1`: -0.503%; `COc1ccc(CCn2c(C3CCCCC3)nc3c(c(=O)c4ccccc4n3C)c2=O)cc1OC`: -8.08%.
In the case of `Cc1cccc(CCNC(=O)CCNS(=O)(=O)c2cc(Br)cnc2N)c1`, the “hERG current change (%, negative = inhibition) at 10uM” value is reported as -5.7%.
Turning to `Cc1ccc(N(CC(=O)NCc2ccco2)C(=O)CCC(=O)Nc2nccs2)c(C)c1`, the “hERG current change (%, negative = inhibition) at 10uM” value is reported as -22.5%.
Turning to `COc1ccc(N2CCN(C(c3ccc4ncccc4c3)c3nnnn3C(C)(C)C)CC2)cc1` (centres unmarked), the “hERG current change (%, negative = inhibition) at 10uM” value is given as -52.1%.
For `COc1ccc(-c2cnn3c4c(c(C)nc23)CCN4C2CCCC2)cc1OC`, the “hERG current change (%, negative = inhibition) at 10uM” value is recorded as 2.7%.
In the case of `O=C(CSc1nnc(-c2ccc(Cl)cc2)n1Cc1ccco1)NCc1ccc2c(c1)OCO2`, the “hERG current change (%, negative = inhibition) at 10uM” value is reported as -75.3%.
For the compound `O=C(Cn1c(NCCO)nc2ccccc21)N1CCN(Cc2ccccc2)CC1`, the “hERG current change (%, negative = inhibition) at 10uM” value is recorded as -9.47%.
As for `O=C(O)C(=O)/C(=C\c1ccccc1)c1ccc2ccccc2n1`, the “hERG current change (%, negative = inhibition) at 10uM” value came to 13.9%.
Next, `CCOCc1[nH]c(=S)[nH]c(=O)c1Cc1ccc(OCC(C)C)cc1`: 14%; `CCCCn1c(N2CCC(Cc3ccccc3)CC2)nc2c1c(=O)[nH]c(=O)n2C`: -49.4%; `Cc1cccc(/C=N/NC(=O)CN2CCCCCCC2)c1`: -45.9%.
On to `COc1ccccc1S(=O)Cc1ccc(C(=O)NCc2ccccc2Cl)o1` (centres unmarked), for which the “hERG current change (%, negative = inhibition) at 10uM” value worked out at -19.5%.
The result for `CCN(C(=O)c1ccc(S(=O)(=O)N2CCC(C)CC2)cc1)C1CCS(=O)(=O)C1` (centres unmarked) reads 7.87%; that for `Cn1c(SCC(=O)NNC(=O)Cc2ccccc2)nc2ccccc2c1=O`, 11.7%; that for `CCn1ccnc1CN1CCCC(C(=O)c2ccc3cc(OC)ccc3c2)C1` (centres unmarked), -70.6%.
On to `CCOC(=O)c1oc2ccccc2c1NC(=O)c1ccc(Cl)s1`, for which the “hERG current change (%, negative = inhibition) at 10uM” value is recorded as 11.7%.
For the compound `CN(Cc1cccc(Cl)c1Cl)c1ccc(S(=O)(=O)N2CCCCC2)cc1[N+](=O)[O-]`, the “hERG current change (%, negative = inhibition) at 10uM” value is given as 5.82%.
On to `CCCn1cc(CN2CCC(Cc3ccccc3)(C(=O)OCC)CC2)c(C)n1`, for which the “hERG current change (%, negative = inhibition) at 10uM” value was -60.4%.
The result for `CCOC(=O)c1[nH]c2ccc(OC)cc2c1NC(=O)CCN1CCC(C)CC1` reads -22.8%; that for `CC(C)c1ccc2oc(=O)cc(CN3CCN(c4ccccc4)CC3)c2c1`, -10.4%; that for `CCNC(=S)N/N=C(\C)c1ccc2c(c1)OCCO2`, 13.4%.
For the compound `CCNC(=O)O/N=C(\C)c1sc(-c2ccccc2)nc1C`, the “hERG current change (%, negative = inhibition) at 10uM” value is given as -11.2%.
As for `CCOc1ccc(NCc2nnc(SCC(=O)Nc3cc(C)on3)n2-c2ccc(OC)cc2)cc1`, the “hERG current change (%, negative = inhibition) at 10uM” value is recorded as -4.02%.
Take `Cc1cccn2c(=O)c3cc(C(=O)NC4CCCC4)c(=N)n(CCc4ccccc4)c3nc12`: the “hERG current change (%, negative = inhibition) at 10uM” value is reported as -74.5%.
On to `O=C(CCCNS(=O)(=O)c1cccs1)N1CCN(c2cccc(Cl)c2)CC1`, for which the “hERG current change (%, negative = inhibition) at 10uM” value is listed as -56.9%.
Next, `C=CCn1c(SCC(=O)Nc2cccnc2Cl)nnc1-c1ccc(Cl)cc1`: -45.4%.
Regarding `CN1CCN(/N=C/c2c(O)n(CCC3=CCCCC3)c(=S)[nH]c2=O)CC1`, the “hERG current change (%, negative = inhibition) at 10uM” value is -64.9%.
Take `COc1ccc(CCN=C(N)C(C)c2ccccc2)cc1OC.Cl` (centres unmarked): the “hERG current change (%, negative = inhibition) at 10uM” value was found to be 11.4%.
The result for `Cc1ccc(C2=Nc3ccccc3N=C(c3ccc([N+](=O)[O-])cc3)C2)c(O)c1` reads -3.53%.
For `COc1ccc(C(=O)C[n+]2ccccc2C)cc1.[Br-]`, the “hERG current change (%, negative = inhibition) at 10uM” value is recorded as 13.3%.
With `COc1ccc(N2CCN(CC(O)COCc3ccccc3)CC2)cc1.Cl` (centres unmarked), the “hERG current change (%, negative = inhibition) at 10uM” value is on record as -25.2%.

Values taken from paper PMC4336329 (PLoS ONE, 2015).
